“And” between values parts separate entries of the source, which are not always exact repeats. Equal values may be shown once. Screen size: about 5,500 compounds; about 2,000 (36%) were called active. Roughly 18% stayed inconclusive and do not appear here. Some of the results follow. Values without a mark were called inactive. Cut-off read from the data, not from the text of the source: active = normalized growth mostly below about 0.91 (no sharp cut-off); inconclusive = no clear call, values can overlap the other calls; inactive = mostly above about 0.92.
Assay: chemical genetic growth profiling, strain panel (AID 1159580);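 note: tested at 20 µM; growth read once vehicle control cultures reached saturation at 30 °C; 1 = growth at the plate median or of vehicle wells; lower values mean less growth of the strain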
Settings: S. cerevisiae deletion strains, growth OD

**Q.** What does the source list for `O=c1c(O)c(-c2ccc(O)c(O)c2)oc2cc(O)ccc12`?
**A.** normalized growth (locus YAL013W, strain DEP1, hits give low values): 0.836 (active); normalized growth (locus YAL021C, strain ccr4, hits give low values): 1; normalized growth (locus YAL026C, strain drs2, hits give low values): 0.965; normalized growth (locus YAL030W, strain snc1, hits give low values): 1; normalized growth (locus YBL061C, strain skt5, hits give low values): 0.964; normalized growth (locus YBR009C, strain hhf1, hits give low values): 1.01; normalized growth (locus YBR021W, strain FUR4, hits give low values): 0.961; normalized growth (locus YBR023C, strain chs3, hits give low values): 0.961; normalized growth (locus YBR171W, strain sec66, hits give low values): 0.977; normalized growth (locus YBR229C, strain ROT2, hits give low values): 0.993; normalized growth (locus YBR231C, strain swc5, hits give low values): 0.921; normalized growth (locus YBR279W, strain paf1, hits give low values): 0.983; normalized growth (locus YCL011C, strain gbp2, hits give low values): 0.982; normalized growth (locus YCL016C, strain dcc1, hits give low values): 0.977; normalized growth (locus YCL029C, strain bik1, hits give low values): 0.988; normalized growth (locus YCL069W, strain vba3, hits give low values): 1.01; normalized growth (locus YCR088W, strain abp1, hits give low values): 1; normalized growth (locus YDL005C, strain med2, hits give low values): 0.987; normalized growth (locus YDL035C, strain GPR1, hits give low values): 0.864; normalized growth (locus YDL040C, strain nat1, hits give low values): 1; normalized growth (locus YDL074C, strain BRE1, hits give low values): 0.742 (active); normalized growth (locus YDL101C, strain DUN1, hits give low values): 0.98; normalized growth (locus YDL134C, strain PPH21, hits give low values): 0.955; normalized growth (locus YDL185W, strain tfp1, hits give low values): 0.972; normalized growth (locus YDL192W, strain arf1, hits give low values): 0.946; normalized growth (locus YDR001C, strain nth1, hits give low values): 1; normalized growth (locus YDR069C, strain doa4, hits give low values): 0.904; normalized growth (locus YDR101C, strain arx1, hits give low values): 0.957; normalized growth (locus YDR137W, strain rgp1, hits give low values): 0.978; normalized growth (locus YDR150W, strain NUM1, hits give low values): 0.946; normalized growth (locus YDR159W, strain sac3, hits give low values): 0.934; normalized growth (locus YDR162C, strain NBP2, hits give low values): 0.831 (active); normalized growth (locus YDR195W, strain ref2): 0.969; normalized growth (locus YDR297W, strain sur2, hits give low values): 0.966; normalized growth (locus YDR318W, strain mcm21, hits give low values): 0.927; normalized growth (locus YDR334W, strain swr1, hits give low values): 0.981; normalized growth (locus YDR335W, strain msn5, hits give low values): 0.995; normalized growth (locus YDR388W, hits give low values): 0.974; normalized growth (locus YDR392W, strain spt3, hits give low values): 0.845; normalized growth (locus YDR502C, strain sam2, hits give low values): 0.915 (active); normalized growth (locus YEL003W, strain gim4, hits give low values): 0.961; normalized growth (locus YEL037C, strain rad23, hits give low values): 0.988; normalized growth (locus YEL061C, strain CIN8 (second series), hits give low values): 0.996; normalized growth (locus YEL061C, strain CIN8, hits give low values): 0.95; normalized growth (locus YER015W, strain faa2, hits give low values): 0.974; normalized growth (locus YER016W, strain bim1, hits give low values): 0.989; normalized growth (locus YER110C, hits give low values): 0.982; normalized growth (locus YER111C, strain swi4, hits give low values): 0.97; normalized growth (locus YER155C, strain BEM2 (second series), hits give low values): 0.89; normalized growth (locus YER155C, strain BEM2, hits give low values): 1.02; normalized growth (locus YER167W, strain BCK2, hits give low values): 0.9 (active); normalized growth (locus YFR010W, strain ubp6, hits give low values): 0.96; normalized growth (locus YGL078C, strain dbp3, hits give low values): 0.988; normalized growth (locus YGL086W, strain mad1, hits give low values): 0.905 (active); normalized growth (locus YGL167C, strain pmr1, hits give low values): 0.972; normalized growth (locus YGL173C, strain kem1, hits give low values): 0.938; normalized growth (locus YGL227W, strain vid30, hits give low values): 0.994; normalized growth (locus YGL240W, strain doc1, hits give low values): 1.03; normalized growth (locus YGL248W, strain PDE1, hits give low values): 0.923; normalized growth (locus YGL253W, strain hxk2, hits give low values): 0.969; normalized growth (locus YGR078C, strain PAC10, hits give low values): 0.756 (active); normalized growth (locus YGR135W, strain pre9, hits give low values): 0.85 (active); normalized growth (locus YGR229C, strain SMI1, hits give low values): 0.372 (active); normalized growth (locus YGR252W, strain gcn5, hits give low values): 0.873; normalized growth (locus YHR013C, strain ard1, hits give low values): 0.94; normalized growth (locus YHR027C, strain rpn1, hits give low values): 0.988; normalized growth (locus YHR030C, strain SLT2, hits give low values): 0.899 (active) and 0.324 (active); normalized growth (locus YHR079C, strain IRE1 (second series), hits give low values): 0.978; normalized growth (locus YHR079C, strain IRE1, hits give low values): 0.381 (active); normalized growth (locus YHR094C, strain hxt1, hits give low values): 1.01; normalized growth (locus YHR129C, strain ARP1, hits give low values): 0.861 (active); normalized growth (locus YHR142W, strain chs7, hits give low values): 0.982; normalized growth (locus YHR200W, strain rpn10, hits give low values): 0.938; normalized growth (locus YIL066C, strain RNR3, hits give low values): 0.846 (active); normalized growth (locus YIL073C, strain SPO22, hits give low values): 0.851; normalized growth (locus YIL125W, strain kgd1, hits give low values): 0.967; normalized growth (locus YIR030C, strain dcg1, hits give low values): 1.01; normalized growth (locus YJL092W, strain hpr5, hits give low values): 0.995; normalized growth (locus YJL095W, strain BCK1 (second series), hits give low values): 0.981; normalized growth (locus YJL095W, strain BCK1, hits give low values): 0.743 (active) and 0.428 (active); normalized growth (locus YJL115W, strain asf1, hits give low values): 0.998; normalized growth (locus YJL129C, strain trk1, hits give low values): 0.966; normalized growth (locus YJL134W, strain LCB3, hits give low values): 1; normalized growth (locus YJL154C, strain vps35, hits give low values): 0.999; normalized growth (locus YJL164C, strain tpk1, hits give low values): 0.985; normalized growth (locus YJL166W, strain qcr8, hits give low values): 0.986; normalized growth (locus YJL168C, strain set2, hits give low values): 0.985; normalized growth (locus YJL187C, strain SWE1 (second series), hits give low values): 0.915; normalized growth (locus YJR043C, strain POL32, hits give low values): 0.778 (active); normalized growth (locus YJR066W, strain TOR1, hits give low values): 0.59 (active); normalized growth (locus YJR075W, strain HOC1, hits give low values): 0.83 (active)
